A selection: hits, their analogues and other compounds. The true share with any hit is near 2.4%.
D2 ag-1 – HTS Assay for Allosteric Agonists of the Human D2 Dopamine Receptor: Primary Screen for Agonists; D(2) dopamine receptor (Homo sapiens), P14416; AID 485358, 2010; HEK293 T-REx D2 cells, calcium flux agonist mode; activation, % at 2 µM; 340,000 compounds, 0.53% hits;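 active = activation over 3 SD above normal in the single-dose calcium agonist read, cut at about 30% in these data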; also: 0% is about no effect
Target sequence (P14416 whole entry, looked up): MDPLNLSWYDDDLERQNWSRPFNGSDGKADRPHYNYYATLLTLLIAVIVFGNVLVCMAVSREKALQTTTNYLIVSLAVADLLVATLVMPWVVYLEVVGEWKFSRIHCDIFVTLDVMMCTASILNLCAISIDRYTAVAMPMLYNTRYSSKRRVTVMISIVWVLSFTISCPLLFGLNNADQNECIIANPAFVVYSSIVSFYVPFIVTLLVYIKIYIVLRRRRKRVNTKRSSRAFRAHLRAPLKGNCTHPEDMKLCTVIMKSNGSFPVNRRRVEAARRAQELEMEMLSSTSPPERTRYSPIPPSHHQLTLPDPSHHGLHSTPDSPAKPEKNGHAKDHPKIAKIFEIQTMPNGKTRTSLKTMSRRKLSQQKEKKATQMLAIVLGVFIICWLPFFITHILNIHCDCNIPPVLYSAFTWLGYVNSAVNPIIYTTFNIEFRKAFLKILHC
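Tetracycline-induced HEK293 Trex cells with D2 receptor force-coupled to calcium signaling, plated overnight at 30 C and loaded with no-wash calcium dye. Calcium flux read kinetically for 180 s after compound addition; responses flag agonists.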
D2 PAM-1 – Beta-Arrestin HTS for Positive Allosteric Modulators of the Human D2 Dopamine Receptor: Potentiators; DiscoveRx D2 beta-arrestin cells, luminescence, 90 min; 100% = 57 uM dopamine signal; AID 624464, 2012; D(2) dopamine receptor (Homo sapiens), P14416; 360,000 compounds, 0.23% hits; potentiation, % (no concentration beside the values); in the data active = potentiation above about 50%; inconclusive = mostly about 30% to 49%
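PathHunter beta-arrestin assay in DiscoveRx D2 cells. Compounds were added with an EC20 of dopamine (50 nM final) for 90 min at 37 deg C. Luminescence was read 1 h after detection reagent, with 57 uM dopamine as the EC100 control.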
D2 antagonist – HTS Assay for Allosteric Antagonists of the Human D2 Dopamine Receptor: Primary Screen for Antagonists | D(2) dopamine receptor (Homo sapiens), P14416 | HEK293 TREx D2 cells, calcium flux, dopamine EC80 | inhibition, % at 10 µM | 340,000 compounds, 2% hits; in the data active = inhibition above about 30%; inactive = below that, where a call was filed; also: 0% is about no effect
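Calcium mobilization kinetics were recorded at 1 s intervals in tetracycline-induced HEK293 T-REx D2 cells, first for 180 s after compound addition and then 180 s after EC80 dopamine.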
D2 ag-2 – Beta-Arrestin HTS for Positive Allosteric Modulators of the Human D2 Dopamine Receptor: Agonists. D(2) dopamine receptor (Homo sapiens), P14416. DiscoveRx PathHunter D2 beta-arrestin, luminescence, 90 min; 100% = 57 uM dopamine signal. activation, % (no concentration beside the values). 360,000 compounds, 0.084% hits; in the data active = activation above about 40%; inconclusive = between about 15% and that limit
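Agonist mode: compounds alone added to overnight-plated D2 PathHunter cells for 90 min at 37 C, with 57 uM final dopamine (EC100) defining full response. Beta-arrestin recruitment detected by chemiluminescent reagent, read after 1 h at ambient temperature.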
D2 PAM-2 – HTS Assay for Positive Allosteric Modulators of the Human D2 Dopamine Receptor: Primary Screen for Potentiators | HEK293 T-REx D2, calcium flux, EC20 dopamine potentiation | 340,000 compounds, 0.34% hits | potentiation, % at 10 µM | AID 485347, 2010;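 active = potentiation over 3 SD above the plate norm, cut at about 30% in these data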; also: 0% is about no effect
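Potentiation of an EC20 dopamine calcium response is measured in a force-coupled, tetracycline-inducible Hek293 Trex D2 line. Compound-only kinetic reads over 180 s flag agonists before dopamine addition.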
Numbers without * were called inactive; ? = inconclusive; · = no result shown; ! = not confirmed by another sample.

SMILES	D2 ag-1	D2 PAM-1	D2 antagonist	D2 ag-2	D2 PAM-2
O=c1[nH]c(C2CCN(S(=O)(=O)c3ccccc3)CC2)nc2c1nnn2Cc1cccc(Cl)c1	0.2	-0.7	31.7*	1.5	5.2
Cc1ccccc1Cc1c(C)nc2nc(SCC(=O)NCCCN3CCCCC3)nn2c1C	0.7	-2.7	75.4*	4.1	14.5
CC(C)c1ccccc1NC(=S)N1CCN(Cc2ccc3c(c2)OCO3)CC1	1.8	-14.8	33.4*	-4.2	-22.8
Cc1c(Cl)cccc1NC(=O)c1ccc2c(c1)nnn2C1CCCC1	-0.5	·	·	·	-2.4
O=C(CSc1nc2ccsc2c(=O)n1Cc1ccc(F)cc1)NCc1ccc(Cl)cc1	0.1	·	·	·	-6.2
COc1cc(C)nc(N2CCCC(C(=O)Nc3cc(Cl)ccc3OC)C2)n1 (stereo unspecified)	1.3	-1.2	6.9	0.7	80.6*
CCCCCn1c(=N)n(CC(O)COc2ccccc2OC)c2ccccc21 (stereo unspecified)	-0.6	-3.4	32.4*!	-3.8	-9.8
CCNC(=O)Nc1ccc(-n2nc(C)c(C(=O)OCC)c2C)nc1	-1.0	-4.8	45.0*	1.9	1.4
COc1ccc(-c2noc(CSc3nnc(-c4ccncc4)n3-c3ccc(OC)cc3)n2)cc1	-1.2	·	·	·	·
CCCc1cc(=O)n2[nH]c(NCc3ccccc3OC)nc2n1	-1.4	·	·	·	1.7
COc1cccc(N2CCN(S(=O)(=O)c3cn(C)c(C)n3)CC2)c1	-0.5	·	·	·	17.6
COC(=O)C1=CN(Cc2ccc(OC)cc2)C=C(C(=O)OC)C1c1cc(OC)c(OC)c(OC)c1	0.3	-3.9	-29.6	6.4	-2.8
Cc1cccc(Cn2c(=O)n(CCCC(=O)NCc3ccccc3Cl)c(=O)c3ccccc32)c1	0.2	·	·	·	2.8
COc1cccc2cc(C(=O)NCCc3c(C)[nH]c4ccc(F)cc34)c(=O)oc12	0.4	·	·	·	0.6
COC(=O)c1ccccc1NS(=O)(=O)c1ccc(NC(C)=O)cc1	0.8	-0.7	-7.1	-2.2	17.3
COc1cc(NC(=O)CN2C(=O)CN(C)C(=O)c3ccccc32)cc(OC)c1OC	1.3	·	·	·	21.4
O=C(OCC1CCCO1)c1ccc2c(c1)N(Cc1cccc(Cl)c1)C(=O)c1ccccc1S2(=O)=O (stereo unspecified)	-0.8	·	·	·	2.3
CN(c1ccccc1C(=O)Nc1ccc2c(c1)OCO2)S(C)(=O)=O	-0.4	-4.3	-10.9	-2.1	37.6*
COC(=O)c1[nH]c2cccc(OC)c2c1NC(=O)CCN1CCC(C(N)=O)CC1	-0.4	·	-18.4	·	7.9
COc1ccc(/C=C/C(=O)O)cc1COc1cccc(C)c1	0.1	-8.8	40.3*	2.0	-19.3
COc1ccc(S(=O)(=O)N2CCCC2CNC(=O)C(=O)NC2CCCC2)cc1 (stereo unspecified)	·	4.5	·	-1.4	·
CC1(C)CC(=O)C2=C(C1)N(c1ccccc1)C(=O)C2(O)C(F)(F)F (stereo unspecified)	-0.4	-4.6	35.6*	-9.6	0.7
COc1ccc(NC(=O)CSc2nc3nc(C)c(Cc4ccccc4)c(C)n3n2)cc1OC	·	·	·	·	-3.0
CCCn1cnc2c(N)c(C)c(C)cc21	0.6	-4.5	32.4*	-0.6	8.4
CC(C)N(Cc1ccccc1)C(=O)CN1C(=O)NC2(CCCC2)C1=O	-0.2	-3.0	-11.4	2.6	3.0
SMILES	D2 ag-1	D2 PAM-1	D2 antagonist	D2 ag-2	D2 PAM-2
CC(=O)N1CCc2cc(C(=O)CN3CCN(c4ccccc4F)CC3)ccc21	-0.4	-9.4	-4.5	-3.6	10.8
CC(=O)N1CCc2cc(S(=O)(=O)NC(Cc3ccccc3)C(=O)Nc3cccc(C)c3)ccc21 (stereo unspecified)	-0.8	·	·	·	-1.0
FC(F)(F)c1ccccc1NC(=S)NC1CCN(Cc2ccccc2)CC1	1.1	-33.7	115.4*	-2.6	-26.4
O=C(NCCc1ccc(Cl)cc1)C1CCN(c2cnccn2)CC1	-1.1	2.1	-0.3	0.8	-3.4
N#Cc1ccc(NC(=O)COC(=O)CSc2nnc(-c3ccc(Cl)cc3)o2)cc1	1.8	1.6	31.3*	0.0	-0.7
Cc1ccc(Oc2cc([N+](=O)[O-])cc3c2C(=O)Nc2ccccc2O3)cc1	1.8	6.2	30.1*	1.9	13.9
OC1c2c(F)cccc2N=C2CCCCN21 (stereo unspecified)	·	-1.9	·	-6.1	·
Cc1ccc(CNC(=O)CN2C(=O)C3CCCCN3c3ccc(C(=O)N(C)C)cc32)cc1 (stereo unspecified)	0.1	·	·	·	11.7
CC(C)CNc1ncnc2c1sc1nc(N3CCOCC3)c3c(c12)CC(C)(C)OC3	-0.1	1.9	32.9*	-3.3	4.5
NC(=O)c1ccsc1NC(=O)C1CCCN1S(=O)(=O)c1ccc(Cl)cc1 (stereo unspecified)	0.0	-3.9	5.9	-4.6	-2.7
O=C(COC(=O)c1ccc(F)c(S(=O)(=O)N2CCOCC2)c1)c1ccc(Br)cc1	1.6	20.6	36.4*	3.0	37.7*
O=C(COc1ccccc1[N+](=O)[O-])N/N=C/c1ccc(O)cc1	-0.1	71.7*	3.7	13.0	12.6
CCCCn1ccc(O)c(Cc2ccc(F)cc2)c1=O	-0.6	-38.8	0.4	-3.3	0.0
CCN1C(=O)c2ccccc2S(=O)c2ccc(C(=O)NCc3ccc(OC)cc3)cc21 (stereo unspecified)	-1.4	-3.4	81.4*	0.4	-21.9
Cc1ccc(S(=O)(=O)N2CCOCC2)cc1NC(=O)CNCc1ccccc1Cl	39.1*	14.5	-0.4	8.3	9.0
Cc1nnc(N/N=C/c2cccc(OCc3ccc(Cl)c(Cl)c3)c2)n1N	-1.1	74.3*	-29.4	14.5	-9.2
CCCn1c(O)c(CN2CCCCC2)c(C)c(C#N)c1=O	14.3	63.5*	13.1	8.0	-14.8
CCc1ccc(CN(C(=O)COc2c(C)cccc2C)C2CCS(=O)(=O)C2)cc1 (stereo unspecified)	0.0	-8.9	-3.2	0.2	2.1
Cc1cc(C)c(C#N)c(N2CCN(CCOc3ccc(Cl)cc3)CC2)n1	1.0	-42.1	121.1*	2.0	-23.6
OC(COc1cccc2ccccc12)CN1CCCC1 (stereo unspecified)	0.4	-10.5	-4.8	-1.1	72.6*
O=C(CCN1CCC(c2ccccc2)C1)c1ccc2c(c1)OCCO2 (stereo unspecified)	13.6	-38.2	86.7*	-6.9	-30.6
CC(C)Nc1nc(Nc2ccc(F)cc2)c2sccc2n1	·	-11.6	·	-8.9	·
Cc1ccc(S(=O)(=O)CCSc2nc(C)cc(C)c2C#N)cc1	-0.4	-10.6	8.6	-0.5	33.4*
COC(=O)c1ccc(C(=O)OC)c(NC(=O)CSCc2ccccc2Br)c1	-0.1	-0.3	44.5*	-1.3	-0.8
Brc1cccc(C2Nc3cccc4cccc(c34)N2)c1	0.5	1.6	-2.8	4.1	12.3
